Reference: PubChem BioAssay AID1224854 (National Center for Advancing Translational Sciences (NCATS), 2016)
Results filed as inconclusive are left out. The source made the active and inactive calls. Calls come from the whole dose curve; as a rule, active = well fitted activation curve with a large enough effect; inconclusive = small, poorly fitted or top-dose-only effect; inactive = flat fitted curve, though single readings scatter.

assay: Cell viability assay for measurement of the protective activity of small molecules against cell death caused by Zika virus infection in human astrocytoma cells; settings: SNB-19 Zika virus cytoprotection, ATP luminescence, 72 h; series mostly up to 46.1 µM; protection from virus-induced cell death: at the top concentration
Text: National Center for Advancing Translational Sciences [NCATS] Johns Hopkins University School of Medicine Florida State University Assay Overview: Zika virus infection causes cell death in certain cell types including human neural progenitor cells (hNPCs), astrocytes, and astrocytoma cell line (SNB-19). This cell viability assay measures the ATP content (level) in human astrocytoma cells (SNB-19) using a luminescence readout that is proportional to viable cell numbers. Decrease in the luminescence signal after Zika virus infection indicates the cell death caused by Zika virus. Small molecule inhibitors […] the decreased luminescence signal after Zika virus infection, indicating the protective effect of that small molecule on the cell death caused by Zika virus infection. This observed protective effect of small molecules against Zika virus induced cell death may result from inhibition of virus replication or cellular response to the virus infection.
Assay Protocol Summary: The medium for SNB-19 cells is composed of RPMI 1640 (ATCC, Cat.# 30-2001), 10% fetal bovine serum (FBS) (GE healthcare Life Sciences, Cat.# SH30071.03), and 1% Pen/Strep (Gibco, Cat.# 15140-122). The ATP content assay kit (PerkinElmer, Cat.# 6016731) was used to determine cell viability. The reagent was reconstituted and prepared as described by the manufacturer. Cells were seeded in 384- or 1536-well assay plates and cultured at 37 C with 5% CO2 for 16 to 20 hours. The typical cell seeding density in the 1536-well plate assay is 250 cells/well in 3ul medium for SNB-19 cells in tissue culture treated plates. Compounds were added to cells and incubated for one hour before addition of ZIKV solution to cells (2 FFU/cell). After incubation at 37 C with 5% CO2 for 72 hours, the reagent mixture of the ATP content assay kit was added to each well, followed by incubation at room temperature for 10 minutes. The luminescence intensity of the assay plates was measured using a ViewLux plate reader (PerkinElmer). […] The percentage inhibitions of the decreased cell viability by small molecule inhibitors were then calculated.

Row | Compound | protection from virus-induced cell death | Potency
1 | CC(=O)OC(C)OC(=O)C(C)c1ccc(-c2ccccc2)c(F)c1 (stereo not given) | 8.66% (inactive) | –
2 | NC(=O)c1cccc2[nH]c(-c3ccc([C@H]4CCCN4)cc3F)nc12 | -12.1% (inactive) | –
3 | O=C(Nc1ccc([N+](=O)[O-])cc1Cl)c1cc(Cl)ccc1O | – | 1.55 µM (active)
4 | Nc1c(S(=O)(=O)O)cc(Nc2ccc(Nc3nc(Cl)nc(Nc4ccc(S(=O)(=O)O)cc4)n3)c(S(=O)(=O)O)c2)c2c1C(=O)c1ccccc1C2=O | -1.96% (inactive) | –
5 | CC1(C)OC2=C(C(=O)c3ccccc3C2=O)[C@H](NCc2ccccc2)[C@H]1O | -22.5% [at 88.3 µM] (inactive) | –
6 | CC(=O)Nc1ccc([C@H](C)C(=O)Nc2ncc(C(C)C)s2)cc1 | – | 6.15 µM (active)
7 | O=c1oc2cc(O)ccc2s1 | -5.06% (inactive) | –
8 | O=C(O)c1cccc(-c2noc(-c3ccccc3F)n2)c1 | -13.8% (inactive) | –
9 | CC(=NNC(=S)N1CCC1)c1ccccn1 | – | 0.69 µM (active)
10 | CCCC(=O)OC[C@@H](OC(=O)CCC)[C@@H](OC(=O)CCC)[C@H](Cn1c2nc(=O)[nH]c(=O)c-2nc2cc(C)c(C)cc21)OC(=O)CCC | 6.76% (inactive) | –
11 | COc1ccc(C=CC(=O)Nc2ccccc2C(=O)O)cc1OC | -10.7% (inactive) | –
12 | COc1ccc2nc(NC(=O)Nc3ccccc3)sc2c1 | -12.6% (inactive) | –
13 | C/C(=N\O)c1ccc(OCC(=O)N2CCCCC2)cc1 | -12.8% (inactive) | –
14 | CC(=O)Oc1cccc2c1C(=O)c1c(OC(C)=O)cc(C(=O)O)cc1C2=O | 6.53% (inactive) | –
15 | CN(C)c1ccc(C(=C2C=CC(=[N+](C)C)C=C2)c2ccccc2)cc1 | -19.4% (inactive) | –
16 | Cc1cc(O)c2ccccc2c1O | -17.9% (inactive) | –
17 | [O-][n+]1ccccc1SSc1cccc[n+]1[O-] | -20.1% [at 88.3 µM] (inactive) | –
18 | C[C@@H]1CCN(C(=O)CC#N)C[C@H]1N(C)c1ncnc2[nH]ccc12 | -10.5% (inactive) | –
19 | CC(C(=O)O)c1ccc(C(=O)c2cccs2)cc1 (stereo not given) | 11.1% (inactive) | –
20 | CCC(C(=O)O)c1ccc(N2Cc3ccccc3C2=O)cc1 (stereo not given) | -4.15% (inactive) | –

Row | Compound | protection from virus-induced cell death | Potency
21 | C[C@@H](O[C@H]1OCCN(Cc2n[nH]c(=O)[nH]2)[C@@H]1c1ccc(F)cc1)c1cc(C(F)(F)F)cc(C(F)(F)F)c1 | 2.59% (inactive) | –
22 | COc1cccc(-c2ccc(NC(=O)C3=C(C(=O)O)CCC3)c(F)c2)c1 | -9.15% (inactive) | –
23 | O=C(O)[C@H](CC(=O)N1C[C@@H]2CCCC[C@H]2C1)Cc1ccccc1 | -0.686% (inactive) | –
24 | CO[C@H]1C(=O)[C@]2(C)[C@@H](OC)C[C@H]3OC[C@@]3(OC(C)=O)[C@H]2[C@H](OC(=O)c2ccccc2)[C@]2(O)C[C@H](OC(=O)[C@H](O)[C@@H](NC(=O)OC(C)(C)C)c3ccccc3)C(C)=C1C2(C)C | -12.5% (inactive) | –
25 | O=c1c(-c2ccc(O)cc2)coc2cc(OC3O[C@H](CO)[C@H](O)[C@H](O)[C@H]3O)cc(O)c12 (stereo not given in full) | 8.55% (inactive) | –
26 | O=c1[nH]nc(Sc2ncc([N+](=O)[O-])s2)n1-c1ccc2c(c1)OCCO2 | – | 6.15 µM (active)
27 | COc1cccc2c1C(=O)c1c(O)c3c(c(O)c1C2=O)C[C@@](O)(C(=O)CO)C[C@@H]3O[C@H]1C[C@H](N)[C@H](O[C@@H]2CCCCO2)[C@H](C)O1 | -20.3% (inactive) | –
28 | N[C@H](CSC(c1ccccc1)(c1ccccc1)c1ccccc1)C(=O)O | 4.41% (inactive) | –
29 | CCOC1OC(=O)C[C@H]1NC(=O)[C@@H]1CCCN1C(=O)[C@@H](NC(=O)c1ccc(N)c(Cl)c1)C(C)(C)C (stereo not given in full) | 0.201% (inactive) | –
30 | O=c1c2ccccc2nc2n1CCc1c-2[nH]c2ccccc12 | -7.42% (inactive) | –
31 | Cc1cccc(C#Cc2ccccc2)n1 | -5.24% (inactive) | –
32 | CC(C)(C)OC(=O)CN(Cc1ccc(Cl)cc1)Cc1ccc([N+](=O)[O-])s1 | – | 35.5 µM (active)
33 | COc1ccc(-c2cc(=S)ss2)cc1 | -5.82% (inactive) | –
34 | O=C(CS)Nc1ccccc1 | -2.47% (inactive) | –
35 | CCN(CC)c1ccc(C(=C2C=CC(=[N+](CC)CC)C=C2)c2cc(S(=O)(=O)O)ccc2S(=O)(=O)[O-])cc1 | -9.19% (inactive) | –
36 | O=C(O)[C@@H](c1ccc(OCc2ccc3ccccc3n2)cc1)C1CCCC1 | -6.29% (inactive) | –
37 | O=C1c2ccccc2C(=O)c2c1ccc(O)c2O | 1.15% (inactive) | –
38 | CCCCCCCC/C=C/C(=O)O | -6.5% (inactive) | –
39 | COc1ccc(-c2cc(=O)c3c(O)cc(O)cc3o2)cc1O | 10.6% (inactive) | –
40 | CCCCC1C(=O)N(c2ccccc2)N(c2ccc(O)cc2)C1=O (stereo not given) | – | 19.5 µM (active)
